Compound activity from PubChem BioAssay.
Rab9 promoter act: Rab9 promoter activation; Huh7 Rab9 promoter-luciferase reporter, luminescence, 24 h; Potency, µM (highest dose often 9.22 µM), inactives show at the highest dose activation, negative = inhibition, usual class: activators; 320,000 compounds, 2.8% hits; AID 485297; note: % of control where 0% means no effect; nearly all actives have a fitted effect of over 60% in size
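Luminescence from Amplite-detected luciferase (10 minutes, ambient) reports Rab9 promoter activation. Before that, stable Rab9-luciferase Huh7 cells (1500/well, reduced-serum OP-MEM I plus 10% FBS) were exposed to compound for 24 hours at 37C.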
SMN2 splice up: SMN2 splice variant enhancement. AID 1458. Potency, µM (highest dose often 46.1 µM), inactives show at the top dose activity change, positive = activation, actives largely listed as activators. HEK293 SMN2-luciferase splicing reporter, luminescence, 30-36 h. 210,000 compounds, 2.8% hits; note: % of control where 0% means no effect; nearly all actives have a fitted effect of over 55% in size
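HEK293 cells carry an SMN2 […]–luciferase reporter in which exon 7 inclusion puts luciferase in frame. Cells were plated 10-12 h before compound addition, then incubated 30-36 h at 37C. ONE-Glo luminescence was read; sodium butyrate at 4.5 mM final served as control.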
NPC1 prom act: activates the NPC1 promoter. Huh7 NPC1 promoter luciferase reporter, 24 h. Potency, µM (series often up to 9.22 µM), without a hit: top-dose activation, hits mostly activators. 320,000 compounds, 2.4% hits; note: % of control where 0% means no effect; nearly all actives have a fitted effect of over 60% in size
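Huh7 reporter cells (NPC1 promoter driving luciferase) are dosed with compound for 24 h at 37 °C, 5% CO2; luciferase detection reagent is then added and luminescence measured after 10 min at ambient temperature.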
ELG1 genotox: genotoxicity induction in ELG1-luciferase HEK293T cells | HEK293T ELG1-luciferase reporter, luminescence, 16 h | AID 504466 | Potency, µM (top dose mostly 46 µM), for inactives: at the top dose activity change, positive = activation, usual class: activators | 330,000 compounds, 1.3% hits; note: % of control where 0% means no effect; nearly all actives have a fitted effect of over 60% in size
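ELG1-luciferase HEK293T cells, 2,000/well; compound pinned in; 16 hr, 37 °C, 5% CO2; ONE-Glo, 30 min RT; luminescence on CCD imager.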
FLuc modulator: counter-screen for miR-21 project: firefly luciferase inhibitors or activators; AID 588342; 360,000 compounds, 6.9% hits; Potency, µM (series often up to 57.5 µM), for inactives: at the top dose activity change, negative = inhibition, usual class: inhibitors; purified FLuc, Km substrates, luminescence inhibition;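 note: plate controls were vehicle for no effect and reference inhibitor for full effect; nearly all actives have a fitted effect of over 55% in size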
Target sequence (P08659 whole entry, looked up): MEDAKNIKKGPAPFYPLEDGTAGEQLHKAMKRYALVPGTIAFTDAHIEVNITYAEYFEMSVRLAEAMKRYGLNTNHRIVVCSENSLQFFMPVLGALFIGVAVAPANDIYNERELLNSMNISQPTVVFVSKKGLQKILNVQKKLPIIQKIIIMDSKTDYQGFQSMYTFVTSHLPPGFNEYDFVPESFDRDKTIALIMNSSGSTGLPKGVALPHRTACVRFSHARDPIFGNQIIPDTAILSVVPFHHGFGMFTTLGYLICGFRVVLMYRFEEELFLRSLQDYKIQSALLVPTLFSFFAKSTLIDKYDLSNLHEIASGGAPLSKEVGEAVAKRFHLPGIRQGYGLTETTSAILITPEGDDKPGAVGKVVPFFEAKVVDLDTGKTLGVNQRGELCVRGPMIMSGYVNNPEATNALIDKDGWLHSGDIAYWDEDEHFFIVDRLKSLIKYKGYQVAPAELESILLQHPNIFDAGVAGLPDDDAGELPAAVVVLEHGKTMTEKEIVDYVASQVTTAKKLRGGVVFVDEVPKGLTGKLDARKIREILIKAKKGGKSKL
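Purified P. pyralis luciferase (10nM final) with 10uM D-luciferin and 10uM ATP (Km levels) in 50mM Tris acetate pH 7.5, 10mM Mg acetate, 0.01% Tween-20, 0.05% BSA; qHTS 6-point titration, ~60 µM downward; luminescence read.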
Active calls of the source: *; ? = inconclusive; / = not tested or not shown; [ ] = dose if it differs, or a comment. Shown are actives, neighbours in structure and some others; about 7.4% of the full set was active somewhere. Calls come from the whole dose curve; as a rule, active = well fitted curve in the direction sought with a large enough effect; inconclusive = small, poorly fitted or top-dose-only effect, or another doubt; inactive = no such curve, though single readings can be large; an effect the other way counts as inactive or inconclusive. Potency is the fitted concentration of half-maximal effect.

SMILES	Rab9 promoter act	SMN2 splice up	NPC1 prom act	ELG1 genotox	FLuc modulator
COC(=O)c1sccc1NC(=O)/C=C\c1ccc(Cl)cc1Cl	4µM*	28%	?	8%	?
Cn1c(=NC(=O)CS(=O)(=O)c2ccccc2)sc2ccccc21	?	/	?	12%	2%
COc1ccc2c(c1)O[C@@H](c1ccc3c(c1)OCO3)[C@H](OC(=O)Nc1ccc(OC(F)F)cc1)C2=O	/	8%	/	/	/
Cc1ccccc1-n1ncc2c1CC(C)(C)CC2NC(=O)CCCN1CCCC1=O (stereo not drawn)	5%	/	-1%	15%	1%
C=CCc1c(C)nc(-c2ccccc2)nc1N/N=C/c1ccccc1	-3%	9%	0%	1%	9.5µM*
O=C(O)c1c2c(nc3ccc(S(=O)(=O)N4CCC(C(=O)NC5CCCCCC5)CC4)cc13)CCCC2	-3%	-26%	-1%	0%	?
O=c1cc(O)nc(SCc2ccccc2)n1-c1ccc(Cl)cc1	-5%	?	-1%	0%	-16%
S=C(Nc1ccc(Br)cc1)NC1CCCC1	?	11µM*	26%	12%	12µM*
Cc1nc(N2N=C(c3ccc(Cl)cc3)CC2c2ccco2)sc1C(=O)N(C)C (stereo not drawn)	2%	10%	-1%	1%	15µM*
COc1ccc2cc(C(=O)N3CCc4ccccc43)[nH]c2c1	4µM*	/	?	?	0.95µM*
Cc1cc(C)cc(CC2CC(=O)N(c3nc(C)cc(C)n3)C2=O)c1 (stereo not drawn)	?	-1%	29%	15%	21µM*
Cc1cc(NC(=O)c2cc(C)on2)no1	1%	10%	4%	15%	-1%
COc1ccc(NC(=O)CSc2ccccc2)c([N+](=O)[O-])c1	?	?	?	?	27µM*
Cn1nnnc1SCc1ccc(C(=O)Nc2ccccc2F)cc1	?	2%	?	?	?
Cc1cccc(/C=C\c2nc3ccccc3c(=O)[nH]2)c1	?	2.8µM*	?	10µM*	0.85µM*
C[C@H](C(=O)c1ccccc1)C(c1ccccc1)N1CCOCC1 (stereo partly drawn)	/	-8%[9.22 µM]	/	/	/
O=C(Nc1ccc(Cl)cc1)c1ccc(Br)cc1F	1µM*	14µM*	1.4µM*	3.3µM*	3µM*
COc1cccc(-c2nnc(SCC(=O)N3CCc4ccccc43)o2)c1	/	1%	/	/	-5%
COc1ccc(NC(=O)Nc2cc(-c3cn4cccnc4n3)ccc2OC)cc1	/	7%	/	/	?
Cc1[nH]c2ccccc2c1/C=N/NC(=O)c1ccccc1	-1%	/	0%	4%	?
C=CCc1cccc2cc(C(=O)Nc3ccc(CC(=O)O)cc3)c(=O)oc12	-2%	9%	12%	6%	8.5µM*
COc1cccc([C@@H]2Oc3ccc(OC)cc3C(=O)[C@H]2OC(=O)Nc2ccc(OC(F)F)cc2)c1	/	-3%	/	/	/
O=C(c1ccc(F)cc1F)N1CCCN(c2nc(-c3ccccc3)ns2)CC1	0%	/	0%	-4%	3%
CC(=C/c1ccco1)/C=N/NC(=O)CSc1nnc(SCc2ccc(C)cc2)s1	-4%	-12%	0%	3%	2.7µM*
C(=N\Nc1ncnc2nc[nH]c12)/c1cccs1	?	35µM*	?	16µM*	13µM*
SMILES	Rab9 promoter act	SMN2 splice up	NPC1 prom act	ELG1 genotox	FLuc modulator
O=C(Nc1nccs1)c1ccc2ccccc2c1	3.2µM*	/	3.2µM*	14%	3µM*
O=C(CN1CCN(c2nc(-c3ccccc3)cs2)CC1)NNC(=O)c1ccc(Br)cc1	-4%	-34%	-1%	-10%	-1%
O=C(Nc1ccc(-c2noc(COc3ccccc3Cl)n2)cc1)c1ccco1	?	11µM*	3.2µM*	?	11µM*
CCCCN1C(=O)/C(=C/C=C2\Oc3ccccc3N2CC)SC1=S	-3%	/	-2%	3%	-7%
CC(=O)N1CCN(c2ccc(NCc3ccc(-c4cccc(Cl)c4)o3)cc2)CC1	/	/	/	1%	/
Cc1cc(Cl)ccc1OCc1nnc(-c2ccccc2C)o1	4µM*	/	?	?	?
CSCC[C@H](NS(=O)(=O)c1ccc(C(C)=O)cc1)c1nnc2ccccn12	-4%	/	-5%	0%	1%
Clc1ccccc1/C=C\c1ccnc2ccccc12	/	22%[9.22 µM]	/	/	/
CC(=O)Nc1nc(C)c(C(C)=O)s1	9%	2%	-2%	-5%	0%
